Screens: PubChem, several laboratories
ROMK primary: human ROMK K+ channel modulation, primary screen; P48048; Tet-inducible ROMK, thallium flux fluorescence; actives lie on both sides; B-score at 10 µM; 130,000 tested, 2% active; AID 1918;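 active = signal ratio slope over the read window, or its plate-corrected B-score, at least 3 SD from the plate mean, either direction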;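 also: B-score of the F/F0 ratio slope over 7 to 12 s after thallium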
Cl transport mod: KCC2 (human) Cl- transport modulation. KCC2 cells, thallium flux FluoZin-2 fluorescence. B-score of Tl+ flux slope (higher = more flux/activation; lower = inhibition) at 10 µM. 190,000 tested, 2.2% active. AID 1456;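 active = thallium flux slope and its plate-corrected score both differing from the plate sample mean at a set confidence after two filtering rounds, in either direction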;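 also: slope of fluorescence scaled to starting intensity during 10 to 20 s after thallium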
Target sequence (Q9H2X9 whole entry, looked up): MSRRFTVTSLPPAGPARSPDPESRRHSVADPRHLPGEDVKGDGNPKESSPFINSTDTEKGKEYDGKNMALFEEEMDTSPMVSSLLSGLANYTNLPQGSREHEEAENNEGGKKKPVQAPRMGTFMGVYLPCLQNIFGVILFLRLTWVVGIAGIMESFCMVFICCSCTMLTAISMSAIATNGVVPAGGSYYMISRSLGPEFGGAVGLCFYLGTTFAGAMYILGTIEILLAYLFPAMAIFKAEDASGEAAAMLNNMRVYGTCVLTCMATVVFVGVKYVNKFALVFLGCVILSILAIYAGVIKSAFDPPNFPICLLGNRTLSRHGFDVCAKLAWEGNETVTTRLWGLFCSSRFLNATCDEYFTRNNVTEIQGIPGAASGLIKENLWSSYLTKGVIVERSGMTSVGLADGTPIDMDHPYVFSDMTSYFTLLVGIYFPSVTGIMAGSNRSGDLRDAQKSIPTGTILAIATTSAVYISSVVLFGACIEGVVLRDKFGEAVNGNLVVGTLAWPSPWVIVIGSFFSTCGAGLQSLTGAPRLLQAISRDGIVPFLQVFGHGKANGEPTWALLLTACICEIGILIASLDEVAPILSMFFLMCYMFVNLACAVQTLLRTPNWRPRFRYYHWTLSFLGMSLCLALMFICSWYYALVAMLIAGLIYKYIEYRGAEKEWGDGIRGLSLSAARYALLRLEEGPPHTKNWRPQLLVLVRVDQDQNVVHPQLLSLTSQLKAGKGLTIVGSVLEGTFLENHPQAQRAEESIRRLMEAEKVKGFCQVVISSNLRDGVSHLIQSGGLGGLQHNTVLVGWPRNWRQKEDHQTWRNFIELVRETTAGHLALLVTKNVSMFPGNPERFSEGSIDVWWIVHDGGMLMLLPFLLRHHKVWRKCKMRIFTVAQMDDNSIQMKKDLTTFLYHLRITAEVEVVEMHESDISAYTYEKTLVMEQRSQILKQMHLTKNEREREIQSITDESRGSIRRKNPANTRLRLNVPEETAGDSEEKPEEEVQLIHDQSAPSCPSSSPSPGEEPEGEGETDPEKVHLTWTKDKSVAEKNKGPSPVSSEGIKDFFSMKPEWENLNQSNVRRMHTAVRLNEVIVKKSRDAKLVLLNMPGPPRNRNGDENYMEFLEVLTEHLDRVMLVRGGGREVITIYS
L major viab: inhibitors of Leishmania major promastigote growth; inhibition, % at 10 µM; 200,000 tested, 9% active; Leishmania major promastigotes, resazurin fluorescence viability; AID 1063; in the data active = inhibition above about 50%;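 also: promastigotes grown with compound for 44 hours at 28 °C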
Calpain2 inh: blocks pig calpain II enzyme activity; purified calpain II, fluorogenic peptide substrate, 30 min; AID 1236; inhibition, % at 16 µM; 220,000 tested, 0.37% active;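 active = inhibition above about 50%, limit read from the data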
WT yeast gro inh: growth inhibition of WT yeast, mitochondrial fusion screen; mitochondrial fusion phenotypic screen, WT strain; inhibition, % at 10 µM; 190,000 tested, 2.1% active; AID 1362; in the data active = inhibition above about 58%; tested in S. cerevisiae
Numbers stand for hits; - = inactive; . = no result shown. Only some compounds are listed: those with a hit (about 12% of all), similar ones and a draw of the others.

SMILES	ROMK primary	Cl transport mod	L major viab	Calpain2 inh	WT yeast gro inh
CC1CCN(S(=O)(=O)c2ccc(NC(=O)CN3CCOCC3)cc2)CC1	-	.	-	-	-
O=C(Nc1c(Cl)cc(Cl)cc1-c1nc2ccccc2s1)c1ccc(Br)o1	-	-	-	-	-
CSc1ccc(/C=C/C(=O)c2ccc(NC(C)=O)cc2)cc1	.	.	57	-	-
COc1ccc(NC(=O)C2CC(=O)n3cnnc3S2)cc1 (stereo not given)	-	-	97.7	-	-
CC(=O)Nc1nc(C(=O)O)cs1	-	-	-	-	-
CC(O)c1nc2ccccc2n1CC(=O)Nc1ccc(F)cc1Cl (stereo not given)	-	-	-	-	-
COc1ccc(C(CC(=O)NCc2ccccc2)Sc2n[nH]c(-c3ccc(Cl)cc3)n2)cc1 (stereo not given)	.	-	52	-	-
COc1ccc(OC)c(-c2cc(C3CCN(c4cc(Cl)nc(N)n4)CC3)[nH]n2)c1	.	-	100.0	-	65.5
CCCN(CCC)CCCNC(=S)Nc1ccc2nc3n(c(=O)c2c1)CCCCC3	.	-	61	-	-
O=C(O)CSCC(=O)N1CCN(S(=O)(=O)c2ccccc2)CC1	-	-	-	-	-
CCOc1ccc(-n2c(SCC(=O)Nc3cc(C)on3)nc3c([nH]c4ccccc43)c2=O)cc1	.	-	-	-	-
CCOc1ccc(-c2nn(-c3ccccc3)cc2/C=C(\C#N)S(=O)(=O)c2ccccc2)cc1C	.	-	64.0	-	-
Cc1cc(C)c(S(=O)(=O)N2CCN(c3ccc([N+](=O)[O-])c(-n4nc(C)cc4C)c3)CC2)c(C)c1	.	.	59	-	-
CC(C)(C)NC(=O)NC(=O)COC(=O)c1cccc(OC(F)F)c1	-	.	-	-	-
CCN(CC)c1ccc(/C=C2/SC(=O)N(C(C)C)C2=O)o1	.	-	99.4	-	-
Cc1ccc(NNC(=O)CCc2ccccc2)c(C)c1	.	-	.	-	.
CC1(C)COCN1C(=O)c1ccc(Cl)c(Cl)c1	-	-	-	-	-
COC(=O)C1(Cc2ccc(O)c(CC3OC3(C)C)c2)OC(=O)C(O)=C1c1ccc(O)cc1 (stereo not given)	.	-	.	-	.
CCN1CC2=C(OC(N)=C(C#N)C2c2cccs2)/C(=C\c2cccs2)C1 (stereo not given)	-	-	-	-	-
COc1ccc(-c2nc3ccccn3c2CN2CCN(c3ccccc3F)CC2)cc1	-	-	85.2	-	81.6
O=c1[nH][nH]cc1C=Nc1ccccc1Cl	-	-	-	-	-
COc1ccc(-c2cc(C3CCN(c4cc(Cl)nc(N)n4)CC3)[nH]n2)cc1	.	-	-	-	62.4
CCOc1ccc(N2C(=O)CC(n3ccc(C)n3)C2=O)cc1 (stereo not given)	-	-	-	-	-
Cc1ccc(Nc2c([N+](=O)[O-])cc(C(=O)N3CC(=O)Nc4ccccc43)cc2[N+](=O)[O-])c(C)c1	.	.	87.9	-	-
COc1ccc(Cn2c(-c3ccc(C)cc3)c[n+]3ccccc23)cc1	.	-	100	-	60
SMILES	ROMK primary	Cl transport mod	L major viab	Calpain2 inh	WT yeast gro inh
CCCCCNCc1ccc(Cl)cc1	-	-	50.6	-	-
O=C(/C=C/c1cccs1)NC(=S)NNC(=O)Cc1cccs1	.	-	63.8	-	-
Cc1ccc(/C=N/n2cnc3sc(-c4ccccc4)cc3c2=O)o1	-	.	-	-	86
O=C(c1ccc(-c2ccccc2)c(F)c1)C1CCCN(C(=O)c2cncs2)C1 (stereo not given)	-	.	-	-	-
Cc1cc(C(=O)COc2cccc3cccnc23)c(C)n1C	.	-	-	-	-
Cc1ccccc1-n1c(SCC(=O)Nc2ccccc2)nc2nc3c(cc2c1=O)CCCC3	-	-	97.8	-	-
Cc1ccccc1CN(C)CC(=O)Nc1ccccc1-c1ccccc1	-	-	-	-	79
O=C(CS(=O)c1ccc(C(F)(F)F)cc1[N+](=O)[O-])Oc1ccccc1 (stereo not given)	.	-	-	-	-
COc1ccc(C(=O)/C(C#N)=N/Nc2ccc([N+](=O)[O-])cc2)cc1	6	-3.6	56	-	65
Cc1nc(CNC(=O)CC2C(=O)NCCN2Cc2ccoc2)nc2c1CCCC2 (stereo not given)	.	-	.	-	.
CC(C)(C)c1ccc(NC(=O)N2CCN(c3ccc([N+](=O)[O-])cn3)CC2)cc1	.	-	.	-	.
CC(OC(=O)c1ccccc1NS(=O)(=O)c1cccc(N)c1)C(=O)N(C)Cc1ccccc1 (stereo not given)	-	-	82	-	-
CC1CCc2c(sc3nc(CSc4nnnn4C)[nH]c(=O)c23)C1 (stereo not given)	.	-	.	-	.
COC(=O)N/N=C/c1cn(Cc2c(Cl)cccc2Cl)c2ccccc12	.	-	-	-	63
CNc1ccc(Br)cc(C(=O)/C=C/c2cccc(OC)c2)c1=O	-	-	57	-	-
CCC1=NN(C(=O)c2cccc(Br)c2)C(O)(c2ccc(Br)cc2)C1 (stereo not given)	.	6.46	-	-	-
Oc1ccccc1N=Cc1c(O)ccc2oc3c(c12)CCCC3	.	-	.	-	.
OC(CNCc1ccc2c(c1)OCO2)COc1ccc(F)cc1 (stereo not given)	-	-	.	-	.
CCCCN(CC)Cc1ccc(CNC(=S)Nc2cccc(F)c2)o1	-	-	78	-	-
CN(C)CCCn1c(SCC(=O)N2c3ccccc3Sc3ccccc32)nc2ccccc2c1=O	.	-	100.5	-	-
CN1CC=C2C(C#N)=C(N)C(C#N)(C#N)C(c3cccc(Cl)c3Cl)C2C1 (stereo not given)	.	-	-	-	-
CC1(C)CC(N2CCCC2)=CC(=[N+]2CCCCCC2)C1	-	-	100	-	-
CCN(CC)C(=O)CSc1nnc(-c2ccccc2)c(-c2ccccc2)n1	-	-	-	-	-
O=C(CSc1nc(-c2ccccc2)c(-c2ccccc2)[nH]1)Nc1nccs1	-	.	98	-	-
CC(C)CCNCC(O)CON=C1c2ccccc2-c2ccccc21 (stereo not given)	-	-	88	-	-
SMILES	ROMK primary	Cl transport mod	L major viab	Calpain2 inh	WT yeast gro inh
CCc1ccc(C2C(C#N)=C(N)C(C#N)(C#N)C3=CCC(C(C)(C)C)CC32)cc1 (stereo not given)	.	-	96.0	-	-
COc1ccccc1NC(=O)CN1CCN(CC(=O)Nc2ccc(OCc3ccccc3)cc2)CC1	-	.	-	-	66.5
COC(=O)N1C/C=C\C(c2ccc(OC)cc2)N(Cc2ccc(F)cc2)C(=O)C1 (stereo not given)	.	-	.	-	.
O=C(c1cc2ccccc2o1)N(C1CC1)C1(C(=O)Nc2ccccc2)CCCC1	-	-	-	-	72
O=C(c1ccc2c3c(cccc13)CC2)C1CCCN(Cc2ccc(OCCO)cc2)C1 (stereo not given)	-	-	88	-	-
CCc1cc2c(C)cc(=O)oc2cc1OC(=O)C1CCCN1C(=O)OC(C)(C)C (stereo not given)	-	-	89.3	-	-
CC(=O)N1CCc2c(sc(NC(=O)c3ccc(S(=O)(=O)N(C)C)cc3)c2C#N)C1	.	-	-	.	-
Cc1ncsc1CCOC(=O)C12CC3CC(CC(C3)C1)C2	-	.	-	66.7	-
Cc1ccc(NC2=Nc3ccccc3N3C2=Nc2c(c(C)nn2-c2ccccc2)C3c2ccc(O)c(O)c2)cc1 (stereo not given)	.	-	85.5	-	-
Cc1nnc(SC2CC(=O)N(c3ccccc3)C2=O)s1 (stereo not given)	.	-	-	-	-
O=C(NCc1ccncc1)c1nc(-c2ccc(C(F)(F)F)cc2)no1	-	-	-	-	-
COc1ccccc1OCC(=O)OCC(=O)Nc1sccc1C(N)=O	-	-	53.1	-	-
